Compound activity deposited in PubChem by several laboratories.
This is a sample that favours compounds with a hit; in the whole collection about 1.9% have one here.
KLF5 inh: inhibitors of KLF5 expression; hit rate 0.23% among 290,000; inhibition, % at 5 µM; DLD-1 KLF5 promoter-luciferase reporter, luminescence;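 active = inhibition above a per-plate limit of that plate's mean compound inhibition plus 3 SD, cut at about 60% in these data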;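 note: 0% = DMSO wells and 100% = LY294002 at 200 µM; higher means less KLF5 promoter-driven luciferase light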
APP 5UTR inh: APP translation inhibition; SH-SY5Y APP 5'UTR-luciferase reporter, luminescence; inhibition, % at 2 µM; hit rate 0.82% among 190,000; AID 1285;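 active = inhibition above a set limit, derived from the sample mean plus 3 SD, cut at about 45% in these data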
IEC-6 tox: IEC-6 cytotoxicity, counter-screen for KLF5 inhibitors; luminescence viability; inhibition, % at 5 µM; AID 1825; hit rate 0.78% among 290,000;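 note: 0% = plate median of test compound wells and 100% = cytotoxic reference compound wells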
BaF3 tox: counter-screen for JAK2V617F inhibitors: parental Ba/F3 viability inhibitors; CellTiter-Glo ATP luminescence; inhibition, % at 5.6 µM; hit rate 1.1% among 220,000;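 active = inhibition above a per-campaign cutoff, the mean inhibition of all tested compounds plus 3 SD, cut at about 27% in these data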;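 note: 0% = DMSO wells and 100% = JAK Inhibitor I control wells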
Ba/F3 V617F tox: loss of viability in JAK2V617F-driven Ba/F3 cells; Ba/F3 EpoR-JAK2V617F viability, ATP luminescence; inhibition, % at 5.6 µM; hit rate 1.1% among 220,000; AID 1446;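 active = inhibition above the campaign mean plus 3 SD over all tested compounds, cut at about 24% in these data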;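 note: cytokine-independent growth of Ba/F3 cells driven by EpoR plus mutant JAK2; 0% = DMSO-treated cells and 100% = JAK inhibitor I control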
IEC-6 tox confirm: IEC-6 cytotoxicity, confirmation assay; shares compounds with IEC-6 tox; IEC-6 rat intestinal epithelial viability, luminescence; inhibition, % at 5 µM; hit rate 63% among 1,900; AID 1907;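 note: 0% = vehicle and 100% = reference cytotoxic drug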
Active calls of the source: *; . = no result given. Cut-off read from the data, not from the text of the source, unless noted: active = inhibition above about 22%; inactive = the rest.

SMILES	KLF5 inh	APP 5UTR inh	IEC-6 tox	BaF3 tox	Ba/F3 V617F tox	IEC-6 tox confirm
COc1ccc2cc(C(C)C(=O)Nc3cccc(S(=O)(=O)N(C)C)c3)ccc2c1 (stereo not given)	-13	.	-6	.	.	.
CC(C)C1C(C#N)=C(N)Oc2n[nH]c(-c3cccs3)c21 (stereo not given)	-3	-7	4	10	5	.
COc1ccc(NC(C)=O)cc1CNC(=O)COc1ccccc1C(=O)Nc1cccc(C)c1C	-46	.	-4	.	.	.
CN1C[C@@H]2C[C@@H](C3=Cc4cc(Cl)ccc4OC3)N3CCC[C@@]23C1=O	-37	-5	-3	7	-1	.
COCCCNC(=S)Nc1cc2oc3ccccc3c2cc1OC	16	.	34*	.	.	22*
Cc1ccc2c(C)c(C(=O)N3CCN(c4ncccn4)CC3)oc2c1C	-23	.	1	.	.	.
Cc1cc(O)c(C(C)C)cc1N=Nc1ccccc1C(=O)O	-40	.	-2	-2	1	.
O/N=C(/c1ccc(F)cc1)C1CC1c1c(F)cccc1Cl (stereo not given)	-11	.	-1	.	.	.
COc1ccc(C(C)=O)cc1COC(=O)CCNS(=O)(=O)c1ccc(C(C)=O)cc1	-52	.	-10	.	.	.
O=C(O)c1ccccc1N=Cc1c(O)n(-c2nccs2)c(=O)c2ccccc12	-15	.	3	2	17	.
O=C(c1cc(COc2cccc3cnccc23)on1)N1CCCC(CCCO)C1 (stereo not given)	6	.	23*	.	.	25*
CC1=Nc2cc(C(=O)NCC3CCCO3)ccc2Sc2ccc(C)cc21 (stereo not given)	61	.	79*	.	.	53*
CCCCC(=O)NC(c1ccccc1)c1ccc2cccnc2c1O (stereo not given)	96*	.	24*	.	.	54*
CCOc1ccc(C(=O)N/N=C(\c2ccccc2)c2ccccn2)cc1	19	72*	26*	80*	86*	68*
COc1ccc(NC(=O)c2c(N)no[n+]2[O-])cc1	15	18	33*	0	-4	28*
CC(=O)c1cccc(NS(=O)(=O)c2cc(-c3cnc(C4CC4)o3)ccc2C)c1	12	.	41*	.	.	31*
Cc1cc2nnc(SCC(=O)NCc3cccs3)n2c2ccccc12	42	4	34*	40*	31*	24*
CC(=O)Nc1ccc(NC(=O)c2nc(S(=O)(=O)Cc3ccccc3)ncc2Cl)cc1	19	.	26*	.	.	1
CC(=O)N(C1=C(Cl)C(=O)c2ccccc2C1=O)C1CCCCC1	-13	.	25*	-5	2	8
COc1ccc(N2CC(O)(c3ccc(F)cc3)[N+]3=C2CCCC3)cc1 (stereo not given)	-15	-16	2	5	-1	.
CC1(S(=O)(=O)O)CC(=O)c2ccccc2C1=O (stereo not given)	-22	.	-4	.	.	.
COc1ccc(/C=C/CN2CCC(n3nccc3NC(=O)C3CCCC3)CC2)cc1	-43	.	-1	.	.	.
O=C1NC(c2ccc(Br)cc2)Nc2ccccc21 (stereo not given)	5	.	33*	.	.	33*
CCN1CCc2c(sc(NC(=O)c3ccc4ccccc4c3)c2C(N)=O)C1	-22	.	45*	.	.	8
O=C(CCn1c(=O)oc2ccccc21)N1CCN(c2ccccc2Cl)CC1	32	-3	23*	16	13	40*
SMILES	KLF5 inh	APP 5UTR inh	IEC-6 tox	BaF3 tox	Ba/F3 V617F tox	IEC-6 tox confirm
CN(CC1CCCO1)S(=O)(=O)c1ccc(C(=O)Nc2nnc(-c3ccccc3)o2)cc1 (stereo not given)	51	.	27*	.	.	6
COC(=O)c1ccc(Nc2cc(C)nc3ccccc23)cc1	19	.	23*	0	6	27*
Cn1c(=O)c2c(nc(NCc3cccnc3)n2Cc2cccc(C(F)(F)F)c2)n(C)c1=O	9	-11	25*	53*	53*	25*
Cc1ccc(C)c(NCCC#N)c1	-7	-9	2	0	-1	.
COc1ccc(C(=O)N/N=C/c2ccc(OC)c(COc3ccc(F)cc3)c2)cc1	-4	.	5	.	.	.
Cc1nc2c(-c3ccccc3)cnn2c(N)c1-c1ccccc1	39	.	-15	.	.	.
CCOc1ccc(C2CC(=O)NC3=C2C(=O)CCC3)cc1 (stereo not given)	12	1	2	2	0	.
CSc1nnc(NC(=O)c2nc(S(=O)(=O)Cc3cccc(C)c3)ncc2Cl)s1	24	.	45*	.	.	19
O=[N+]([O-])c1cc(Cl)cc2c1nc(NCCO)c1ccccc12	21	.	25*	8	-1	26*
COC(=O)C1CCN(c2ccc(Cl)nn2)CC1	-19	-4	8	5	1	.
Cc1cccc(C)c1OCC(=O)NNC(=S)NC(=O)C1CC1	32	.	29*	.	.	2
CC1=Nc2cc(C(=O)NCCCN3CCN(C)CC3)ccc2Sc2ccc(C)cc21	-35	.	-3	.	.	.
O=S(=O)(c1cnc(Cl)c(Cl)c1)N1CCCc2ccccc21	5	-12	6	3	4	.
COc1ccccc1NC(=S)N(Cc1ccco1)Cc1cc2ccc(C)c(C)c2[nH]c1=O	45	.	78*	81*	71*	54*
CSc1nccc(-c2nn(-c3ccc(C)cc3)ccc2=O)n1	10	21	51*	76*	75*	39*
Brc1ccc2[nH]c3c(N4CCc5ccccc5C4)ncnc3c2c1	-2	10	-2	1	1	.
COc1cccc(N2C(N)=NC(N)=NC2(C)C)c1	14	-9	54*	93*	95*	42*
Cc1ccc(N(C)S(=O)(=O)c2cc(-c3cnc(C4CC4)o3)ccc2C)cc1	2	.	3	.	.	.
O=C(C(Cl)Cl)N1c2ccccc2OCC1c1ccccc1 (stereo not given)	5	-2	37*	9	6	15
CCOC(=O)C1CCN(S(=O)(=O)c2cccc3nonc23)CC1	-9	-7	-2	5	1	.
Cc1[nH]n2c(=O)cc(C(C)(C)C)nc2c1-c1ccccc1	23	14	34*	13	9	35*
COc1cc(NC(=O)c2cc(-c3ccccc3Cl)on2)cc(OC)c1OC	23	.	55*	.	.	33*
Cc1ccccc1OCC(O)CNC1CCC(NCC(O)COc2ccccc2C)CC1 (stereo not given)	-34	.	101*	.	.	101*
Cc1ccc2c(c1)Oc1ccc([N+](=O)[O-])cc1C(=O)N2	8	-8	6	-1	-7	.
Cn1nc([N+](=O)[O-])nc1Sc1nnc(-c2ccccc2)o1	27	95*	68*	76*	92*	68*
SMILES	KLF5 inh	APP 5UTR inh	IEC-6 tox	BaF3 tox	Ba/F3 V617F tox	IEC-6 tox confirm
CCn1nc(C)c(CNC(=O)C2CCC(=O)N(CCc3ccc(OC)cc3)C2)c1C (stereo not given)	-2	.	-1	.	.	.
Clc1ccc(CSc2nncn2-c2ccc3c(c2)OCCO3)cc1	2	.	32*	2	6	31*
CC1=NN(c2ccccc2)C(=O)C1(C)C	0	-16	2	1	-3	.
COc1cc2ncnc(NCc3ccccc3C)c2cc1OC	23	-4	25*	5	-3	36*
CCC(NC(=S)NC1CCCCC1)c1ccc(C(C)C)cc1 (stereo not given)	-8	.	-6	.	.	.
CSCCC(C(=O)OC1CCOC1=O)N1C(=O)c2ccccc2C1=O (stereo not given)	-24	0	-8	4	0	.
COc1cc(/C=N/NC(=O)Cc2ccc(Br)cc2)cc(OC)c1O	-9	-12	-2	-1	-5	.
